Hit rate of the full screen: of about 310,000 compounds, about 17,000 (5.5%) were called active. About 11% were inconclusive and are not listed. What follows is part of a selection rich in actives, with near analogues and random picks from the rest. Values without a mark were called inactive. Calls come from the whole dose curve; as a rule, active = well fitted inhibition curve with a large enough effect; inconclusive = small, poorly fitted or top-dose-only effect, or effect the other way; inactive = no such curve, though single readings can be large or run the other way.
% is set by controls: 0 for no effect and ±100 for the full control effect; potency is the fitted concentration of half-maximal effect.

Sequence of Nuclear receptor ROR-gamma (Mus musculus) (P51450 whole entry, looked up, the tested form may be a part): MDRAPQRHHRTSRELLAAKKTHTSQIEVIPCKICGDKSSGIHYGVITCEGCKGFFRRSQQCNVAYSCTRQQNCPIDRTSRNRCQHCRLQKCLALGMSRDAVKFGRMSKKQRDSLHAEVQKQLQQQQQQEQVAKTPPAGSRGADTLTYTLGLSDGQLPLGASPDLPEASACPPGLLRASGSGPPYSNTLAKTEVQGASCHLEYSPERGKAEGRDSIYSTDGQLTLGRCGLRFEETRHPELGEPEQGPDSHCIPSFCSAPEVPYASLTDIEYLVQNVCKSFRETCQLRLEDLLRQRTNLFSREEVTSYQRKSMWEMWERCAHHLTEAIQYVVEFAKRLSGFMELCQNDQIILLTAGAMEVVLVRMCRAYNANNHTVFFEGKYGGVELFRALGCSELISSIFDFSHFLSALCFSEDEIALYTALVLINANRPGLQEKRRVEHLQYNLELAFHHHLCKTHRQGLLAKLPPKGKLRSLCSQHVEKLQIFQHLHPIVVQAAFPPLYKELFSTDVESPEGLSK

The experiment addresses Nuclear receptor ROR-gamma (Mus musculus) (UniProt P51450). Put plainly: qHTS for inhibitors of ROR gamma transcriptional activity. Note: nearly all actives have a fitted effect of over 60% in size. The following applies: Drosophila S2 Gal4-RORgamma UAS-luciferase reporter, 20 h; series mostly up to 53.6 µM; activity change, negative = inhibition: at the top concentration. In short, it runs like this: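 Stably transfected Drosophila Schneider cells are the test system, with ROR gamma fused to Gal4 and luciferase under UAS control; luminescence is read after 20 hr of 700 uM copper sulfate induction at ambient temperature.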
Take `O=C(C1CC(=O)N(C2CCCCC2)C1)N1CCN(c2ccccc2)CC1` (stereo not drawn): the “activity change, negative = inhibition” value is -40.1%.
Still for that read-out and setting: for `COc1cccc(CNC(=O)C2CCCN(S(=O)(=O)N3CC(C)CC(C)C3)C2)c1` (stereo not drawn) the value was -19.7%; for `O=C(c1cnc(Cl)c(Cl)c1)N1CCN(S(=O)(=O)c2ccc(F)cc2)CC1`, 15.9%.
With `CC(C)n1c(=S)[nH]c2cc(C(F)(F)F)ccc21`, the Potency is 0.891 µM (active).
With `O=C(Nc1ccc(S(=O)(=O)Nc2ncccn2)cc1)C12CC3CC(CC(C3)C1)C2`, the “activity change, negative = inhibition” value is -7.39%.
For `CNC(=O)C(=O)N/N=C/c1ccccn1`, the “activity change, negative = inhibition” value was 0.172%.
Still for that read-out and setting: the value for `CC(C)(C)C1CCC(C(=O)NCC(c2cccs2)N2CCOCC2)CC1` (stereo not drawn) was 28.7%.
`O=C(/C=C/c1ccccc1)c1ccccc1O`: the “activity change, negative = inhibition” value is -1.98%.
The same measure, in the same setting: for `COc1ccc(-c2nc3c(s2)CCc2onc(-c4ccc(OC)cc4)c2-3)cc1` the value was 10.8%.
As to `COc1ccccc1C(=O)N(Cc1ccc(C)o1)C1CCS(=O)(=O)C1` (stereo not drawn), the “activity change, negative = inhibition” value was 15.5%.
Turning to `COc1ccccc1N1CCN(S(=O)(=O)CCNC(=O)c2ccc(OC(C)C)cc2)CC1`, the “activity change, negative = inhibition” value is 38%.
For the compound `Cc1ccnc(NC(=O)CCCOc2ccccc2)c1`, the “activity change, negative = inhibition” value is 3.66%.
The same measure, in the same setting: for `COc1cc(C)cc(CN2CCC(Cc3ccccc3)CC2)c1O` the value was -18.5%.
For the compound `C/C(=N\OCC(=O)O)c1ccc(Cl)cc1`, the “activity change, negative = inhibition” value is 2.12%.
Turning to `O=C(Nc1nncs1)c1cccc(S(=O)(=O)N2CCCCC2)c1`, the “activity change, negative = inhibition” value was 46.3%.
Regarding `S=c1[nH]nc(COc2ccccc2)n1-c1ccccc1`, the Potency is 3.98 µM (active).
As to `CC(C)=CCCC(C)CN1CCC(n2nccc2NC(=O)c2ccccc2)CC1` (stereo not drawn), the “activity change, negative = inhibition” value was -1.04%.
With `Cn1c(CC(=O)Nc2ccccc2)nnc1SCC(=O)c1ccccc1`, the Potency was 3.55 µM (active).
`Cc1ccc(/C=N/NC(=O)CNC(=O)COc2ccccc2)o1`: the “activity change, negative = inhibition” value is 14.7%.
Still for that read-out and setting: the value for `O=C(Nc1ccccc1Cl)Nn1cnnc1` was -16.9%; that for `O=S(=O)(c1cc(Cl)ccc1Cl)N1CCN(Cc2ccco2)CC1` was 19.3%; that for `Cn1c(CO)cnc1SCc1ccccc1` was 17.6%.
Regarding `CCOC(=O)C1=C(C)c2ccccc2OC1(C)C(=O)OCC` (stereo not drawn), the “activity change, negative = inhibition” value is 14%.
Same read-out and setting: for `CC(C)CC(=O)c1c[nH]c(C(=O)NCc2ccccc2)c1` the value was 3.37%.
For `CC1CC(=S)Nc2ccccc2N1Cc1ccccc1` (stereo not drawn), the Potency is 1.41 µM (active).
For `COc1ccc(NC2=CC(=S)NC(C)(C)C2)cc1`, the Potency is 7.08 µM (active).
For `Cc1cccc(/C=N/NC(=O)CNc2cccc3ccccc23)n1`, the Potency is 14.1 µM (active).
Regarding `O=C(c1cc2ccccc2o1)N1CCN(c2cccc(C(F)(F)F)c2)CC1`, the “activity change, negative = inhibition” value is 33.7%.
Take `COc1ccccc1OC(C)C(=O)Nc1ccc(S(=O)(=O)Nc2nccs2)cc1` (stereo not drawn): the “activity change, negative = inhibition” value was 18.7%.
Regarding `Cc1cccc(OCC(O)CN2CCN(S(=O)(=O)c3ccc(C)cc3C)CC2)c1` (stereo not drawn), the “activity change, negative = inhibition” value is 11.8%.
Regarding `COc1cccc(NC(=O)CN2CCN(CC(=O)Nc3ccccc3Cl)CC2)c1`, the “activity change, negative = inhibition” value was 7.2%.
Turning to `COc1cc(/C=C(\C#N)c2nc3ccccc3[nH]2)ccc1O`, the “activity change, negative = inhibition” value is 15.4%.
Same read-out and setting: for `Cc1ccc(C2SCC(=O)N2c2ccccc2)cc1` (stereo not drawn) the value was -32.8%; for `CC(=O)N1CCc2cc(S(=O)(=O)NC3CCCCC3)ccc21`, 2.62%.
On the same count and under the same terms, for `CCOC(=O)NNC(=O)c1ccc(Cl)cc1` the value was 22.9%.
With `Cc1cccc(C(=O)OCC(=O)Nc2ccc(F)cc2)c1`, the “activity change, negative = inhibition” value was -5.24%.
The same measure, in the same setting: for `CCN(CC)CCN(C(=O)c1ccc(S(=O)(=O)N2CCOCC2)cc1)c1nc2cc3c(cc2s1)OCCO3` the value was 22.5%; for `CCc1nnc(NC(=O)c2ccc(S(=O)(=O)NC3CCCCC3)cc2)s1`, 1.55%.
The same measure, in the same setting: the value for `COc1ccc(/C=N/NC(=O)c2ccccc2)cc1OS(=O)(=O)c1ccccc1` was -28.3%.
With `S=C(NN=C1CCN(Cc2ccccc2)CC1)NC1CCCCC1`, the Potency is 2.24 µM (active).
As for `Cc1c(CC(=O)N2CCN(C(=O)C3COc4ccccc4O3)CC2)c(=O)oc2c(O)c(O)ccc12` (stereo not drawn), the “activity change, negative = inhibition” value was -17.5%.
The same measure, in the same setting: the value for `O=C(Nc1ccc(F)cc1)C(=O)c1cn(CC(=O)N2CCOCC2)c2ccccc12` was 26%; that for `CC(NCc1cccs1)C(=O)Nc1cc(Cl)cc(Cl)c1` (stereo not drawn) was 14.4%.
In the case of `COc1cc2c(cc1OC)CN(CC(=O)Nc1ccc(F)cc1)CC2`, the “activity change, negative = inhibition” value was -11.1%.
Still for that read-out and setting: for `c1ccc2c(c1)OCC(c1nn3cnnc3s1)O2` (stereo not drawn) the value was 16.7%.
On the same count and under the same terms, the value for `CC(=O)c1ccc(S(=O)(=O)N2CCN(C(=O)/C=C/c3ccc4ccccc4n3)CC2)cc1` was 16.1%; that for `COc1ccc(Nc2ncnc3sc(C)cc23)cc1` was 2.51%; that for `COc1cccc(CNC(=O)CCN2C(=S)NC(C)(C)CC2C)c1` (stereo not drawn) was -30.2%.
On to `Cc1cc(C)n(-c2nc(SCC(=O)N3CCCC3)c3c4c(sc3n2)CCCC4)n1`, for which the Potency is 6.31 µM (active).
Regarding `Cc1cc(C(=O)NCCc2ccc(Cl)cc2)c(C)o1`, the “activity change, negative = inhibition” value was 13.5%.
The same measure, in the same setting: for `COc1cc(C(=S)NC2CCCCC2)ccc1O` the value was -15.6%; for `O=C(c1c(F)cccc1Cl)N1CCN(S(=O)(=O)c2ccc3c(c2)OCCCO3)CC1`, 5.29%.
Still for that read-out and setting: for `Cc1cc(Nc2ccccc2)nc(N)n1` the value was 8.21%.

Source of the values: PubChem BioAssay AID2551 (National Center for Advancing Translational Sciences (NCATS), 2010).
